Data on 18 compounds can be found in PubChem BioAssay (Tox21).

Several values for one entry are separate records, joined by “and”; a condition that tells them apart may be missing. Identical values can stand only once. Where a structure was tested more than once in an assay, its records may differ in their call. Activity calls are given as the source filed them. Unless noted, calls follow the shape of the dose curve; as a rule, active = well fitted curve in the direction sought with a large enough effect in the repeat runs; inconclusive = weak or mixed curves; inactive = no such curve, though single readings can be large; an effect the other way counts as inactive or inconclusive.

Test [1] is described as follows: qHTS assay to identify small molecule antagonists of the glucocorticoid receptor (GR) signaling pathway - cell viability counter screen (AID 720693; also: nearly all actives have a fitted effect of over 55% in size). (In general: Quantitative high-throughput screening tests each substance at several concentrations.)
A short description of test [2]: qHTS assay for identifying genotoxic compounds that show differential cytotoxicity against isogenic chicken DT40 cell lines with known DNA damage response pathways - wild type cell line (AID 743012). Also: nearly all actives have a fitted effect of over 60% in size. Also: potency is read from the fitted curve at half-maximal effect. The gist of the method: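 First, wild type DT40 cells were plated at 300 per well and equilibrated about 0.5 h at 37 C/5% CO2. Next, compounds in DMSO were added and exposure lasted 40 h. Finally, CellTiter-Glo was added for 30 min at room temperature and luminescence recorded.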

Test [3] can be described thus: qHTS assay for identifying genotoxic compounds that show differential cytotoxicity against isogenic chicken DT40 cell lines with known DNA damage response pathways - Rev3 mutant cell line (AID 743014). Also: nearly all actives have a fitted effect of over 55% in size. Also: potency is read from the fitted curve at half-maximal effect.
The nature of test [4]: qHTS assay for identifying genotoxic compounds that show differential cytotoxicity against isogenic chicken DT40 cell lines with known DNA damage response pathways - Rad54/Ku70 mutant cell line (AID 743015). Also: nearly all actives have a fitted effect of over 60% in size. Also: potency is read from the fitted curve at half-maximal effect.
A short description of test [5]: qHTS assay to identify small molecule antagonists of the androgen receptor (AR) signaling pathway - cell viability counter screen (AID 743033; also: nearly all actives have a fitted effect of over 45% in size; also: potency is read from the fitted curve at half-maximal effect).
Test [6] can be described thus: qHTS assay to identify small molecule antagonists of the thyroid receptor (TR) signaling pathway - cell viability counter screen (AID 743064). Also: nearly all actives have a fitted effect of over 50% in size. Also: potency is read from the fitted curve at half-maximal effect. The gist of the method: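 Fluorescence from CellTiter-Fluor, added after 23.5 h exposure at 37 °C, reported viability of GH3.TRE-Luc cells co-treated with compound and 1 nM T3. Measured in the same wells as the luciferase TR readout.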

Test [7] is described as follows: qHTS assay to identify small molecule antagonists of the thyroid receptor (TR) signaling pathway (AID 743065). Also: nearly all actives have a fitted effect of over 55% in size. Also: potency is read from the fitted curve at half-maximal effect. The gist of the method:
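GH3.TRE-Luc rat pituitary cells (two TREs driving luciferase) were dosed with compound, then stimulated with 1 nM T3 (final) for 23.5 h at 37 C. ONE-Glo luminescence was the read-out, with CellTiter-Fluor fluorescence as the cytotoxicity counter-screen.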

Test [8] deals with thyroid hormone receptor (rat, GH3 cells). Kind of test: qHTS assay to identify small molecule agonists of the thyroid receptor (TR) signaling pathway (AID 743066; calls by dose curve).
Test [9] addresses Estrogen receptor (Homo sapiens) (UniProt P03372). The experiment in a line: qHTS assay to identify small molecule antagonists of the estrogen receptor alpha (ER-alpha) signaling pathway (AID 743069; active = well fitted curve in the direction sought with a large enough effect in the signal ratio in the repeat runs, not every such curve was filed as active; inconclusive = weak or mixed curves, or effect the other way; inactive = no such curve, though single readings can be large or run the other way; the % refers to the signal ratio; also: potency is read from the fitted curve at half-maximal effect). The gist of the method: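 Reporter cells (ER-alpha-bla, HEK293 background) are conditioned overnight in stripped-serum medium (2% charcoal-stripped FBS). Compound and 17beta-estradiol exposure runs 18 hr at 37C, 5% CO2.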

The nature of test [10]: qHTS assay to identify small molecule antagonists of the estrogen receptor alpha (ER-alpha) signaling pathway - cell viability counter screen (AID 743074; calls by dose curve;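 also: HEK293 cells carrying ER-alpha-UAS-bla reporter stimulated with 17beta-estradiol; nearly all actives have a fitted effect of over 45% in size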).
The target of test [11] is Estrogen receptor (Homo sapiens) (UniProt P03372). The experiment in a line: qHTS assay to identify small molecule agonists of the estrogen receptor alpha (ER-alpha) signaling pathway (AID 743075; calls by dose curve;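 also: HEK293 GripTite cells with ER-alpha and UAS-driven beta-lactamase reporter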; also: potency is read from the fitted curve at half-maximal effect).
The target is the same in test [12]. Kind of test: qHTS assay to identify small molecule agonists of the estrogen receptor alpha (ER-alpha) signaling pathway using the BG1 cell line (AID 743079). Also: nearly all actives have a fitted effect of over 20% in size. Also: potency is read from the fitted curve at half-maximal effect.
Test [13] can be described thus: qHTS assay to identify small molecule antagonists of the estrogen receptor alpha (ER-alpha) signaling pathway using the BG1 cell line (AID 743080; calls by dose curve;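 also: BG1 cells stimulated with 17beta-estradiol alongside compound; series mostly up to about 70 µM; nearly all actives have a fitted effect of over 25% in size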). The gist of the method:
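After 5 days in phenol-red-free 10% charcoal-stripped FBS medium, BG1-Luc-4E2 cells were seeded, left 24 h at 37 C, co-treated with compounds and 17beta-estradiol for 21.5 h, then assayed for viability and luciferase.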

Test [14] can be described thus: qHTS assay to identify small molecule antagonists of the estrogen receptor alpha (ER-alpha) signaling pathway using the BG1 cell line - cell viability counter screen (AID 743081).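 Also: compound given together with 17beta-estradiol as the ER stimulus; nearly all actives have a fitted effect of over 45% in size.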 Also: potency is read from the fitted curve at half-maximal effect.
Test [15] has as its target Aromatase (Homo sapiens) (UniProt P11511). The experiment in a line: qHTS assay to identify aromatase inhibitors (AID 743083). Also: series mostly up to about 70 µM; nearly all actives have a fitted effect of over 55% in size.
Test [16] in a line: qHTS assay to identify small molecule antagonists of the androgen receptor (AR) signaling pathway using the MDA cell line - cell viability counter screen (AID 743041; also: nearly all actives have a fitted effect of over 45% in size). The essentials: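 Same-well cytotoxicity was assessed by CellTiter-Fluor in MDA-kb2 AR-luc cells after 16 h of compound treatment under R1881 agonism.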
Test [17] deals with Androgen receptor (Homo sapiens) (UniProt P10275). The experiment in a line: qHTS assay to identify small molecule antagonists of the androgen receptor (AR) signaling pathway (AID 743035; active = well fitted inhibition curve with a large enough effect in the signal ratio in the repeat runs, not every such curve was filed as active; inconclusive = weak or mixed curves, or effect the other way; inactive = no such curve, though single readings can be large or run the other way; the % refers to the signal ratio). The essentials:
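Beta-lactamase FRET read (2 h RT incubation with LiveBLAzer B/G) following 16 h of compound plus R1881 treatment of AR-UAS-bla HEK293 cells, which had been pre-incubated 4 h at 37C.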

Test [18] shares this target. Kind of test: qHTS assay to identify small molecule agonists of the androgen receptor (AR) signaling pathway (AID 743036; active = well fitted activation curve with a large enough effect in the signal ratio in the repeat runs, with a control signal flat, not every such curve was filed as active; inconclusive = weak or mixed curves, or effect the other way; inactive = no such curve, though single readings can be large or run the other way; the % refers to the signal ratio). The essentials: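 Fluorescence from a beta-lactamase FRET substrate served as read-out in AR-UAS-bla GripTite HEK293 cells. Cells were treated with DMSO-dissolved compounds for 16 h at 37C, then with LiveBLAzer B/G substrate for 2 h at room temperature.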

For test [19] the target is unchanged. Kind of test: qHTS assay to identify small molecule agonists of the androgen receptor (AR) signaling pathway using the MDA cell line (AID 743040; also: nearly all actives have a fitted effect of over 20% in size). The gist of the method:
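Human breast carcinoma MDA-kb2 reporter cells (MMTV-luc, AR/GR elements) were treated for 16 h at 37C in 0% CO2 following a 5 h settling period. Signal was quantified by ONE-Glo luminescence.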

Test [20] shares this target. Kind of test: qHTS assay to identify small molecule antagonists of the androgen receptor (AR) signaling pathway using the MDA cell line (AID 743042). The essentials: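 MDA-kb2 breast carcinoma cells carrying MMTV-luciferase (AR/GR responsive) were co-treated with compounds and the agonist R1881 for 16 h at 37C. Inhibition read as ONE-Glo luminescence; CellTiter-Fluor fluorescence measured in parallel for cytotoxicity.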

Androgen receptor (Homo sapiens), sequence (P10275 whole entry, looked up): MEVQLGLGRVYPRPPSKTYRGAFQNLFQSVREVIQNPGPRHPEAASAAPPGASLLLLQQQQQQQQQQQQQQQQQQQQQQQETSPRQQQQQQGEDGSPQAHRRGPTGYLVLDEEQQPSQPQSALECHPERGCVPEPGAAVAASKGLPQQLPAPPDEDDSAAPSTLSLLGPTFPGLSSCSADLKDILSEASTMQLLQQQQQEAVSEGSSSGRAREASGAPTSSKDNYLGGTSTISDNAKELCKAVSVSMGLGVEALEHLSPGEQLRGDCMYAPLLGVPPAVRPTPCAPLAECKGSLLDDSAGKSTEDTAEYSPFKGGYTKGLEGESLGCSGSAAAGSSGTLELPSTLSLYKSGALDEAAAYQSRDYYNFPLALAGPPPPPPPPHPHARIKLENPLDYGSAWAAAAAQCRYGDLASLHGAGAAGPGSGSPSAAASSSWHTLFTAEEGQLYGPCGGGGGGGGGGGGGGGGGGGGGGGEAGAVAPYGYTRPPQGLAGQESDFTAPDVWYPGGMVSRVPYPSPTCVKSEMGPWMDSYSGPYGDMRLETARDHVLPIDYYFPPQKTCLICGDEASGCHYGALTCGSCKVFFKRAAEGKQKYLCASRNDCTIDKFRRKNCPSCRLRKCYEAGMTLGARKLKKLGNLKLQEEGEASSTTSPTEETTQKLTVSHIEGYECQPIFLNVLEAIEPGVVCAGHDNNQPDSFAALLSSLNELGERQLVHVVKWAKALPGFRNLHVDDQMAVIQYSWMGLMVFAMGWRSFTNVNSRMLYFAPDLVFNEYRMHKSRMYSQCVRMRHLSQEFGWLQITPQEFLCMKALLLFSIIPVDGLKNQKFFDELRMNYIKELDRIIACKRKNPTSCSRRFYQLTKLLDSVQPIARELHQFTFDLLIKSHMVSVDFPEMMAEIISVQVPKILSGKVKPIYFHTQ
Estrogen receptor (Homo sapiens), sequence (P03372 whole entry, looked up): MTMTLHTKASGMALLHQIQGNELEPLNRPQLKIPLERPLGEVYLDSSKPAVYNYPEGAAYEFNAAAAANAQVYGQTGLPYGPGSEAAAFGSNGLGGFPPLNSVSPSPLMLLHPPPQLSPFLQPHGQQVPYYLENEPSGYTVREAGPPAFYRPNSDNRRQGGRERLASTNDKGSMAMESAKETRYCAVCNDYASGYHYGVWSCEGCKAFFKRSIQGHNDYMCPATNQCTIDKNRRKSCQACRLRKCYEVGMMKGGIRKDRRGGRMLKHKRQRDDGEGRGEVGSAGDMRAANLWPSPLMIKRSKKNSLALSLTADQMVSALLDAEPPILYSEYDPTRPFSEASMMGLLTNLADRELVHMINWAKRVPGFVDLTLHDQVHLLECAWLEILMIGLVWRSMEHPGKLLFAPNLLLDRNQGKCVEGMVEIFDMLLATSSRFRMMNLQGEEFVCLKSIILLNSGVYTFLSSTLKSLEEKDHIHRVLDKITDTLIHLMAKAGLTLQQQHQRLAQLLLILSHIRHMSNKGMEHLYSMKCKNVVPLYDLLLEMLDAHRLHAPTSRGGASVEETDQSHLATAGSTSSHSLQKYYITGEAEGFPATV
Aromatase (Homo sapiens), sequence (P11511 whole entry, looked up): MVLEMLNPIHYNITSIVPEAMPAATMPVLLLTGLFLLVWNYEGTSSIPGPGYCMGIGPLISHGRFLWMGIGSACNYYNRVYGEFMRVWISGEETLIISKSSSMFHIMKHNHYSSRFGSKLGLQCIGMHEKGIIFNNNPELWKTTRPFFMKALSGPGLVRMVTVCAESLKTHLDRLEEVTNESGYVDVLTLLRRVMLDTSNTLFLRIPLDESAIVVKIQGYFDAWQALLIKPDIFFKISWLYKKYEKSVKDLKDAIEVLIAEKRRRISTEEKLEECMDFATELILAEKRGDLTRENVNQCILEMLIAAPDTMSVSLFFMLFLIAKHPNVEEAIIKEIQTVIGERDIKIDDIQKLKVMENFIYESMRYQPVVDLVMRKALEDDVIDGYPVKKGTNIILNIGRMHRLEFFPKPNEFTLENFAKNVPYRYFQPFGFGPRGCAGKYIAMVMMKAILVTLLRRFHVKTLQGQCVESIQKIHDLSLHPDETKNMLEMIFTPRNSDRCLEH

`CCO[Si](CCCNC(N)=O)(OCC)OCC`: the Potency result in [1], in test [2], in [3], in test [4], in test [5] and in test [6] was “inactive” in each case. The Potency result in test [7], in [8], in test [9], in [10], in test [11] and in test [12] was “inactive” in each case. The Potency result in [13], in [14] and in test [15] was “inactive” each time.
Consider `ClC/C=C/CCl`, for which the Potency entry in [1], in test [2], in test [3], in test [4], in test [5] and in [6] was “inactive” each time. Also, the Potency entry in test [7], in test [8], in test [9], in test [10], in [11] and in [12] was “inactive” each time. The Potency result in test [13], in test [14] and in test [15] was “inactive” in each case.
With `O=C(O)c1ccc(O)cc1`, the Potency result in test [1], in test [2], in test [3], in [4], in [5] and in [16] was “inactive” each time. In addition, the Potency result in test [6], in test [7], in [8], in test [10], in [14] and in [15] was “inactive” each time.
For the compound `Clc1ccc(Sc2cc(Cl)c(Cl)cc2Cl)cc1`, the Potency entry in test [1], in test [2], in [3], in test [4], in test [5] and in [16] was “inactive” in each case. The Potency result in test [6], in test [7], in test [8], in test [10], in [14] and in [15] was “inactive” each time.
`Cc1ccc(C)c(O)c1`: the Potency result in [1], in test [2], in test [3], in test [4], in [5] and in test [16] was “inactive” in each case. Also, the Potency entry in test [6], in test [7], in test [8], in [10], in test [14] and in test [15] was “inactive” throughout.
As to `CC(C)(Oc1ccc(Cl)cc1)C(=O)O`, the Potency result in [1], in [2], in [3], in test [4], in test [5] and in [10] was “inactive” in each case. In addition, the Potency entry in [14] and in test [15] was “inactive” each time.
As for `CC(=O)Oc1ccc(C(c2ccc(OC(C)=O)cc2)c2ccccn2)cc1`, the Potency entry in test [1], in test [5], in test [17], in test [19], in [6] and in test [7] was “inactive” each time. The Potency result in [8], in test [10] and in [15] was “inactive” in each case. In addition, the Potency in [2] is 23.7 µM (active) and inactive; in [20], 765 nM (active); in test [9], 19 µM [inconclusive] (active) and 24.4 µM [inconclusive] (active); in test [11], 3.01 µM [activator] (active); in test [14], 2.11 µM (active) and 1.92 µM (active). The call in test [18] was inactive.
As for `CC(=O)OC(C)C`, the Potency entry in test [1], in test [2], in [3], in test [4], in test [5] and in test [6] was “inactive” each time. Further, the Potency result in [7], in test [8], in test [9], in [10], in test [11] and in test [13] was “inactive” in each case. Also, the Potency result in test [14] and in [15] was “inactive” each time.
Take `C=CC(C)(O)CCC=C(C)C` (stereo not drawn): the Potency result in [1], in [2], in test [3], in test [4], in [5] and in test [6] was “inactive” in each case. Moreover, the Potency result in [7], in [8], in [10], in test [14] and in test [15] was “inactive” throughout.
`CC/C(=C(/CC)c1ccc(O)cc1)c1ccc(O)cc1`: the Potency is 26.6 µM (active) and 30.4 µM (active) and 17.2 µM (active) in test [2]; 29.8 µM (active) and 27.3 µM (active) in [3]; 26.6 µM (active) and 27.3 µM (active) in test [4]; “inactive and 48.6 µM (active)” in test [5]; 54 µM (active) and 54.5 µM (active) in [6]. Further, the Potency entry in test [16], in [10] and in test [14] was “inactive” each time.
For `CCCCCCCC/C=C\CCCCCCCC(=O)O`, the Potency entry in test [1], in test [2], in test [3], in [4], in test [5] and in [6] was “inactive” each time. Besides, the Potency entry in test [7], in test [8], in test [9], in test [10], in test [11] and in [12] was “inactive” each time. The Potency result in [13], in test [14] and in test [15] was “inactive” each time.
On to `Cc1ccc(C(C)(C)C)c(O)c1`, for which the Potency entry in [1], in test [16], in test [8], in test [9], in test [10] and in test [11] was “inactive” throughout. The Potency entry in test [12], in test [13] and in test [14] was “inactive” each time. In addition, the Potency was 54.5 µM (active) in test [2]; “inactive and 48.6 µM (active)” in test [3]; “inactive and 43.3 µM (active)” in test [4]; 54.5 µM (active) in test [7].
In the case of `C=CN1CCCC1=O`, the Potency entry in test [1], in test [2], in test [3], in [4], in test [5] and in [6] was “inactive” in each case. The Potency entry in test [9], in test [10], in test [11], in [12], in test [13] and in test [14] was “inactive” in each case. The Potency result in [15] was “inactive”.
On to `C1CN(SSN2CCOCC2)CCO1`, for which the Potency result in [1], in test [16], in test [8], in [9], in test [10] and in test [11] was “inactive” in each case. The Potency entry in test [12], in test [13] and in [14] was “inactive” throughout. In addition, the Potency in test [2] was 27.3 µM (active); in [3], 42.8 µM (active) and 27.3 µM (active); in test [4], 19.3 µM (active); in test [6] it was 67.9 µM (active); in test [7] it was 60.5 µM (active).
`NCCOCCO`: the Potency result in [1], in [2], in test [3], in test [4], in test [5] and in test [6] was “inactive” in each case. In addition, the Potency result in test [7], in [8], in test [9], in test [10], in test [11] and in [12] was “inactive” in each case. Besides, the Potency result in test [13], in [14] and in [15] was “inactive” each time.
On to `CC1=CC(C)(C)Nc2ccccc21`, for which the Potency entry in test [1], in test [3], in [4], in [5], in [6] and in test [8] was “inactive” in each case. In addition, the Potency entry in test [9], in [10], in [11], in test [12], in [13] and in test [14] was “inactive” in each case. The Potency entry in test [2] was “inactive and 66.8 µM (active)”.
As for `CCCCCCOCCOCCO`, the Potency entry in test [1], in test [2], in test [3], in test [4], in [5] and in test [6] was “inactive” each time. Moreover, the Potency result in test [7], in test [8], in [10], in test [14] and in test [15] was “inactive” in each case.
In the case of `OC[C@@H](O)[C@@H](O[C@@H]1O[C@H](CO)[C@H](O)[C@H](O)[C@H]1O)[C@H](O)[C@@H](O)CO`, the Potency entry in test [1], in [2], in test [3], in test [4], in [5] and in test [9] was “inactive” in each case. Moreover, the Potency entry in test [10], in test [13], in [14] and in test [15] was “inactive” in each case. The Potency in test [11] was 3.38 µM [inconclusive] (active) and inactive; in [12], 596 nM (active) and inactive.
